The source of these data is PubChem BioAssay.

The source made the active and inactive calls.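 How the source made its calls, unless noted: active means normalized viability below 100% at a tested concentration; inactive means the rest.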

Assay [1] is described as follows: ovarian cancer cell viability with rucaparib, profiling panel, oncology-focused library, rucaparib conditional (AID 1508598). Conditions: patient-derived ovarian cancer cells, CellTiter-Glo viability, 144 h, stronger effect = lower value. For orientation: In ATP-based viability assays light output follows the ATP content of the culture.
Assay [2] in a line: kinase inhibitors against Plasmodium liver-stage infection, cell-based, known kinase inhibitor set, luminescence, hepatoma host viability (AID 624392; call rule not given here;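 further: infected cells incubated roughly two days before readout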). Particulars: Plasmodium liver stage in hepatoma cells, luciferase luminescence, concentration not given here; liver cell % of control: measured here: host liver cell viability; parasite % of control: stronger effect = lower value.
Assay [3] can be described thus: modulators of glucocorticoid suppression of NF-kB, cell-based, luciferase, IL-1B stimulus, dexamethasone (AID 624486; call rule not given here;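 on percent of negative control (+Dex): 100% = mean signal of vehicle control wells on the plate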). Particulars: NF-kB luciferase reporter, IL-1B + dexamethasone, luminescence; percent of negative control (+Dex): actives lie on both sides, concentration not given here; z-score: measured here: IL-1B alone, no Dex. (In general: Reporter assays use an easily measured gene product as a stand-in for the process of interest.)

A short description of assay [4]: kinase inhibitors altering Pseudomonas killing of worms, whole organism (AID 651566; call rule not given here;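 further: tested at 14 µM; sign flipped so higher z means a lower ratio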). Particulars: C. elegans killed by P. aeruginosa, survival ratio.
Assay [5] can be described thus: activators of macrophage pro-inflammatory response, cell-based, murine, luminescence (AID 652131; call rule not given here). Conditions: murine macrophage pro-inflammatory reporter, stronger effect = higher value.
Assay [6] in a line: survival rescue of mitochondrial mutant cells in low glucose, primary screen, MELAS cybrids, Rieske KO mouse fibroblasts, CellTiter-Glo (AID 1508586;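 active means mean z-score across replicates of 1.96 or higher in either the MELAS or the Rieske mutant cell line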;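 further: z relative to plate mean and SD of compound and empty wells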).
Setting [7] is: at 0.000305 µM, OCI-C5x cells, with rucaparib 10 µM, 100% = cells with rucaparib alone.
Setting [8] is: at 0.000305 µM, OCI-C5x cells, without rucaparib.
Setting [9] is: at 0.000305 µM, OCI-P5x cells, with rucaparib 20 µM, 100% = cells with rucaparib alone.
Setting [10] is: at 0.000305 µM, OCI-P5x cells, without rucaparib.
The mark [11] stands for this setting: at 0.00122 µM, OCI-C5x cells, with rucaparib 10 µM, 100% = cells with rucaparib alone.
The mark [12] stands for this setting: at 0.00122 µM, OCI-C5x cells, without rucaparib.
Where [13] appears, read: at 0.00122 µM, OCI-P5x cells, with rucaparib 20 µM, 100% = cells with rucaparib alone.
Setting [14] is: at 0.00122 µM, OCI-P5x cells, without rucaparib.
[15] abbreviates: at 0.00488 µM, OCI-C5x cells, with rucaparib 10 µM, 100% = cells with rucaparib alone.
[16] abbreviates: at 0.00488 µM, OCI-C5x cells, without rucaparib.
Where [17] appears, read: at 0.00488 µM, OCI-P5x cells, with rucaparib 20 µM, 100% = cells with rucaparib alone.
The mark [18] stands for this setting: at 0.00488 µM, OCI-P5x cells, without rucaparib.
Setting [19] is: at 0.0195 µM, OCI-C5x cells, with rucaparib 10 µM, 100% = cells with rucaparib alone.
[20] abbreviates: at 0.0195 µM, OCI-C5x cells, without rucaparib.
[21] abbreviates: at 0.0195 µM, OCI-P5x cells, with rucaparib 20 µM, 100% = cells with rucaparib alone.
Where [22] appears, read: at 0.0195 µM, OCI-P5x cells, without rucaparib.
Setting [23] is: at 0.0781 µM, OCI-C5x cells, with rucaparib 10 µM, 100% = cells with rucaparib alone.
[24] abbreviates: at 0.0781 µM, OCI-C5x cells, without rucaparib.
Where [25] appears, read: at 0.0781 µM, OCI-P5x cells, with rucaparib 20 µM, 100% = cells with rucaparib alone.
Setting [26] is: at 0.0781 µM, OCI-P5x cells, without rucaparib.
[27] abbreviates: at 0.313 µM, OCI-C5x cells, with rucaparib 10 µM, 100% = cells with rucaparib alone.
Setting [28] is: at 0.313 µM, OCI-C5x cells, without rucaparib.
Where [29] appears, read: at 0.313 µM, OCI-P5x cells, with rucaparib 20 µM, 100% = cells with rucaparib alone.
Where [30] appears, read: at 0.313 µM, OCI-P5x cells, without rucaparib.
[31] abbreviates: at 1.25 µM, OCI-C5x cells, with rucaparib 10 µM, 100% = cells with rucaparib alone.
Setting [32] is: at 1.25 µM, OCI-C5x cells, without rucaparib.
Where [33] appears, read: at 1.25 µM, OCI-P5x cells, with rucaparib 20 µM, 100% = cells with rucaparib alone.
The mark [34] stands for this setting: at 1.25 µM, OCI-P5x cells, without rucaparib.
The mark [35] stands for this setting: at 5 µM, OCI-C5x cells, with rucaparib 10 µM, 100% = cells with rucaparib alone.
Setting [36] is: at 5 µM, OCI-C5x cells, without rucaparib.
[37] abbreviates: at 5 µM, OCI-P5x cells, with rucaparib 20 µM, 100% = cells with rucaparib alone.
Where [38] appears, read: at 5 µM, OCI-P5x cells, without rucaparib.
[39] abbreviates: MELAS cybrid survival, CellTiter-Glo 48 h, stronger effect = higher value.
[40] abbreviates: Rieske KO mouse fibroblast survival, CellTiter-Glo 72 h.

As a reminder, the viability is a read-out of living cells in per cent, often relative to untreated cells. Consider `CC1(C)O[C@@H]2C[C@H]3[C@@H]4CCC5=CC(=O)C=C[C@]5(C)[C@]4(F)[C@H](O)C[C@]3(C)[C@@]2(C(=O)CO)O1`, for which the viability in assay [1] (setting [7]) was 108% (inactive); in assay [1] (setting [8]) it was 124% (inactive); in assay [1] (setting [9]), 97.2% (active); in assay [1] (setting [10]) it was 122% (inactive); in assay [1] (setting [11]), 116% (inactive); in assay [1] (setting [12]), 123% (inactive). For the same compound, the viability was 101% (inactive) in assay [1] (setting [13]); 116% (inactive) in assay [1] (setting [14]); 106% (inactive) in assay [1] (setting [15]); 117% (inactive) in assay [1] (setting [16]); 96.8% (active) in assay [1] (setting [17]); 110% (inactive) in assay [1] (setting [18]). The viability in assay [1] (setting [19]) was 105% (inactive); in assay [1] (setting [20]), 122% (inactive); in assay [1] (setting [21]), 92.8% (active); in assay [1] (setting [22]) it was 107% (inactive); in assay [1] (setting [23]), 108% (inactive); in assay [1] (setting [24]), 120% (inactive). The viability was 92.1% (active) in assay [1] (setting [25]); 110% (inactive) in assay [1] (setting [26]); 105% (inactive) in assay [1] (setting [27]); 114% (inactive) in assay [1] (setting [28]); 90.6% (active) in assay [1] (setting [29]); 106% (inactive) in assay [1] (setting [30]). The viability is 109% (inactive) in assay [1] (setting [31]); 108% (inactive) in assay [1] (setting [32]); 84% (active) in assay [1] (setting [33]); 97.8% (active) in assay [1] (setting [34]); 109% (inactive) in assay [1] (setting [35]); 99.9% (active) in assay [1] (setting [36]). Moreover, the values for the viability in assay [1] (setting [37]) and in assay [1] (setting [38]) were 78.5% (active) and 90.4% (active), respectively.
In the case of `NC(=O)c1sc(-n2cnc3ccccc32)cc1OCc1ccccc1Br`, in assay [2], the liver cell % of control is 77.6%. Also, the parasite % of control in assay [2] is 256% (inactive). Also, the percent of negative control (+Dex) in assay [3] is 101% (inactive). For the same compound, the z-score is 0.185 in assay [3]; -0.075 (inactive) in assay [4]; 0.164 (inactive) in assay [5]; -0.754 (inactive) in assay [6] (setting [39]); -0.437 in assay [6] (setting [40]).
With `Nc1nonc1-c1nc2cnccc2n1C1CC1`, in assay [2], the liver cell % of control was found to be 86.3%. The parasite % of control in assay [2] was 247% (inactive). The percent of negative control (+Dex) in assay [3] is 45% (active). Besides, the z-score in assay [3] is -5.63; in assay [4], -0.345 (inactive); in assay [5], -0.857 (inactive); in assay [6] (setting [39]), -0.391 (inactive); in assay [6] (setting [40]) it was -0.585.
Turning to `C[C@@]12CC[C@H]3c4ccc(O)cc4C[C@@H](CCCCCCCCCS(=O)CCCC(F)(F)C(F)(F)F)[C@H]3[C@@H]1CC[C@@H]2O` (stereo partly drawn), the viability in assay [1] (setting [7]) is 127% (inactive); in assay [1] (setting [8]), 99.5% (active); in assay [1] (setting [9]), 110% (inactive); in assay [1] (setting [10]), 107% (inactive); in assay [1] (setting [11]) it was 116% (inactive); in assay [1] (setting [12]), 98.6% (active). The viability in assay [1] (setting [13]) was 109% (inactive); in assay [1] (setting [14]), 112% (inactive); in assay [1] (setting [15]) it was 118% (inactive); in assay [1] (setting [16]), 110% (inactive); in assay [1] (setting [17]) it was 116% (inactive); in assay [1] (setting [18]), 117% (inactive). The viability in assay [1] (setting [19]) is 118% (inactive); in assay [1] (setting [20]) it was 108% (inactive); in assay [1] (setting [21]), 116% (inactive); in assay [1] (setting [22]), 122% (inactive); in assay [1] (setting [23]), 114% (inactive); in assay [1] (setting [24]), 112% (inactive). For the same compound, the viability in assay [1] (setting [25]) was 119% (inactive); in assay [1] (setting [26]), 118% (inactive); in assay [1] (setting [27]), 119% (inactive); in assay [1] (setting [28]), 125% (inactive); in assay [1] (setting [29]) it was 122% (inactive); in assay [1] (setting [30]), 120% (inactive). Further, the viability was 123% (inactive) in assay [1] (setting [31]); 112% (inactive) in assay [1] (setting [32]); 119% (inactive) in assay [1] (setting [33]); 121% (inactive) in assay [1] (setting [34]); 124% (inactive) in assay [1] (setting [35]); 128% (inactive) in assay [1] (setting [36]). Also, the viability in assay [1] (setting [37]) was 119% (inactive); in assay [1] (setting [38]) it was 122% (inactive).
Consider `COc1cc2ncn(-c3cc(OCc4ccccc4Cl)c(C(N)=O)s3)c2cc1OC`, for which, in assay [2], the liver cell % of control came to 147%. Also, the parasite % of control in assay [2] was 37.4% (inactive). Besides, the percent of negative control (+Dex) in assay [3] is 112% (inactive). Also, the z-score in assay [3] is 0.395; in assay [4] it was -0.73 (inactive); in assay [5], -0.517 (inactive); in assay [6] (setting [39]), 0.0989 (inactive); in assay [6] (setting [40]), -0.32.
`CC1=C(/C=C/C(C)=C\C=C\C(C)=C/C(=O)O)C(C)(C)CCC1`: the viability in assay [1] (setting [7]) is 112% (inactive); in assay [1] (setting [8]), 108% (inactive); in assay [1] (setting [9]), 94.7% (active); in assay [1] (setting [10]), 87.1% (active); in assay [1] (setting [11]), 115% (inactive); in assay [1] (setting [12]), 105% (inactive). Further, the viability in assay [1] (setting [13]) is 78.9% (active); in assay [1] (setting [14]), 65.9% (active); in assay [1] (setting [15]) it was 111% (inactive); in assay [1] (setting [16]) it was 109% (inactive); in assay [1] (setting [17]), 81.7% (active); in assay [1] (setting [18]), 101% (inactive). In addition, the viability is 103% (inactive) in assay [1] (setting [19]); 106% (inactive) in assay [1] (setting [20]); 99% (active) in assay [1] (setting [21]); 97.6% (active) in assay [1] (setting [22]); 105% (inactive) in assay [1] (setting [23]); 109% (inactive) in assay [1] (setting [24]). Besides, the viability in assay [1] (setting [25]) was 96.7% (active); in assay [1] (setting [26]), 97.6% (active); in assay [1] (setting [27]) it was 108% (inactive); in assay [1] (setting [28]), 106% (inactive); in assay [1] (setting [29]), 93.9% (active); in assay [1] (setting [30]), 96.4% (active). In addition, the viability in assay [1] (setting [31]) is 103% (inactive); in assay [1] (setting [32]), 105% (inactive); in assay [1] (setting [33]) it was 92.6% (active); in assay [1] (setting [34]), 92.3% (active); in assay [1] (setting [35]), 96.2% (active); in assay [1] (setting [36]), 104% (inactive). Also, the viability in assay [1] (setting [37]) is 84.1% (active); in assay [1] (setting [38]) it was 82.8% (active).
The compound `CS(=O)(=O)CCNCc1ccoc1-c1ccc2ncnc(Nc3ccc(OCc4ccccc4)cc3)c2c1` showed a liver cell % of control in assay [2] of 97.4%. Besides, the parasite % of control in assay [2] was 112% (inactive). In addition, in assay [3], the percent of negative control (+Dex) is 80% (inactive). Besides, the z-score is -0.675 in assay [3]; 0.33 (inactive) in assay [4]; 3.01 (inactive) in assay [5]; 0.221 (inactive) in assay [6] (setting [39]); -0.404 in assay [6] (setting [40]).
